TDP1 cell noCPT: qHTS for Inhibitors of human tyrosyl-DNA phosphodiesterase 1 (TDP1): qHTS in cells in absence of CPT; AID 686978, 2013; Potency, µM (highest dose often 46.2 µM), without a hit: top-dose activity change, negative = growth inhibition, usual class: inhibitors; DT40 Tdp1-/- hTDP1 cells, no CPT, ATP luminescence, 48 h; 420,000 tested, 15% active; note: nearly all actives have a fitted effect of over 55% in size
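Growth kinetics read by CellTiter-Glo luminescence after ≥48 hr at 37 °C. Cells: DT40 Tdp1-/- stably carrying human TDP1, 400 per well, compound exposure in the absence of CPT (DMSO vehicle).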
DT40 TDP1 CPT: growth inhibition of DT40 Tdp1-/-;hTDP1 cells with camptothecin (screen for TDP1 inhibitors) | chicken DT40 Tdp1-/-;hTDP1 cells + 20 nM CPT, ATP luminescence, 48 h | AID 686979 | 420,000 tested, 12% active | Potency, µM (doses to about 46.2 µM), inactives show at the highest dose activity change, negative = growth inhibition, actives largely listed as inhibitors; note: nearly all actives have a fitted effect of over 55% in size
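Cell growth measured by CellTiter-Glo luminescence after a minimum 48 h, 37 C compound exposure with 20 nM CPT in Tdp1-knockout DT40 cells stably expressing hTDP1, seeded 400/well; qHTS titration format.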
HT1080-NT tox: kills 2HG-producing HT-1080-NT fibrosarcoma cells; 360,000 tested, 1.6% active; HT-1080-NT fibrosarcoma viability, CellTiter-Glo ATP luminescence, 48 h; Potency, µM (highest dose often 46.1 µM), without a hit: top-dose activity, negative = less viability, usual class: cytotoxic;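 note: NT is the 2HG producing partner of a matched IDH1 knockdown line; 0% = DMSO-treated cells and -100% = media-only wells without cells; nearly all actives have a fitted effect of over 55% in size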
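Fibrosarcoma NT cells, 750 per well in 5% FBS RPMI, were exposed to compound for 48 hours. Viability: CellTiter-Glo luminescence.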
KB-3-1 tox: KB-3-1 parental cell cytotoxicity | KB-3-1 viability, CellTiter-Glo ATP luminescence, 72 h | Potency, µM (titrated, usually from 46.1 µM), actives largely listed as cytotoxic | 400,000 tested, 1.4% active | AID 1347075; note: nearly all actives have a fitted effect of over 60% in size
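Cytotoxicity in the drug-sensitive parental line KB-3-1 was scored as loss of CellTiter-Glo luminescence following 72 h incubation with compound. Values come from curve fitting of normalized concentration-response data.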
KB-V1 cytotox: KB-V1 MDR subline cytotoxicity. KB-V1 MDR cells viability, CellTiter-Glo, 72 h. 400,000 tested, 3.4% active. AID 1347076. Potency, µM (titrated, usually from 46.1 µM), usual class: cytotoxic; note: nearly all actives have a fitted effect of over 60% in size
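KB-V1, DMEM (no phenol red) + 10% FBS; cpd pin-transferred, titration series; 72 h, 37 degrees C; CellTiter-Glo, luminescence. Data normalized, curve-fit.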
HT1080 IDH1KD tx: HT-1080 IDH1 knockdown cell toxicity (counter line); HT-1080 IDH1 knockdown viability, ATP luminescence, 48 h; Potency, µM (top dose mostly 46.1 µM), without a hit: at the top dose activity, negative = toxicity, actives largely listed as cytotoxic; 360,000 tested, 2% active;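 note: 0% = DMSO wells and -100% = cell-free medium wells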
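CellTiter-Glo luminescence after 48 h compound exposure at 37 degrees C of IDH1-knockdown HT-1080 cells in 5% FBS RPMI. %Activity scaled between DMSO wells and cell-free media wells, with curves fitted and assigned curve classes.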
An asterisk follows results filed as active; ! = a repeat was not active. Hits are enriched below; roughly 19% of the tested compounds scored in any of these assays. Calls come from the whole dose curve; as a rule, active = well fitted curve in the direction sought with a large enough effect; inconclusive = small, poorly fitted or top-dose-only effect, or another doubt; inactive = no such curve, though single readings can be large; an effect the other way counts as inactive or inconclusive. Unless noted, % is set by controls: 0 for no effect and ±100 for the full control effect; potency is the fitted concentration of half-maximal effect.

`COc1ccc(Cn2cc(CN3CCOCC3)nn2)cc1` gave TDP1 cell noCPT 17.4%, DT40 TDP1 CPT 6.0%, HT1080-NT tox 24.6%, KB-3-1 tox inactive, KB-V1 cytotox inactive and HT1080 IDH1KD tx 3.0%.
Screening COc1ccc(CCNC(=O)c2cc(S(=O)(=O)N3CCc4ccccc43)ccc2F)cc1OC returned TDP1 cell noCPT 6.51µM*, DT40 TDP1 CPT 11.6µM*, HT1080-NT tox -10.8%, KB-3-1 tox inconclusive, KB-V1 cytotox inconclusive and HT1080 IDH1KD tx -13.3%.
For Cn1ccc2cc(S(=O)(=O)N3CCN(C(=O)Nc4ccccc4F)CC3)ccc21 the results were KB-3-1 tox inactive and KB-V1 cytotox inactive.
`CC(C)[C@H](CN1CCC[C@H]1CN1C(N)=NC[C@@H]1Cc1ccccc1)N1C[C@@H](Cc2ccccc2)N(CCc2ccc(Cl)c(Cl)c2)C1=N` gave TDP1 cell noCPT inconclusive, DT40 TDP1 CPT 9.2µM*, HT1080-NT tox -2.8%, KB-3-1 tox inactive, KB-V1 cytotox inactive and HT1080 IDH1KD tx 0.6%.
Screening C=C1CCN(c2ccc(C(=O)NCc3ccccc3)cc2[N+](=O)[O-])CC1 returned TDP1 cell noCPT -18.3%, DT40 TDP1 CPT -27.3%, HT1080-NT tox 18.8%, KB-3-1 tox inactive, KB-V1 cytotox inactive and HT1080 IDH1KD tx 7.0%.
COCCN1Cc2cccc(C(=O)Nc3cccc(-c4nc5ccccc5[nH]4)c3)c2C1=O was read as TDP1 cell noCPT 16.4µM*, DT40 TDP1 CPT 4.61µM*, HT1080-NT tox -51.7%, KB-3-1 tox inconclusive, KB-V1 cytotox 10.3µM* and HT1080 IDH1KD tx 16.4µM*.
For O=C(NCc1ccccc1)c1cccc(NC(=O)c2ccccc2)c1 the results were TDP1 cell noCPT -14.8%, DT40 TDP1 CPT inconclusive, HT1080-NT tox inconclusive, KB-3-1 tox 23.1µM*, KB-V1 cytotox inactive and HT1080 IDH1KD tx inconclusive.
Screening CCOC(=O)N1CCC(N2Cc3cccc(C(=O)NCc4ccc(C)cc4)c3C2=O)CC1 returned TDP1 cell noCPT inconclusive, DT40 TDP1 CPT inconclusive, HT1080-NT tox -3.1%, KB-3-1 tox inactive, KB-V1 cytotox inactive and HT1080 IDH1KD tx -0.7%.
Screening COc1ccc(-c2cc(C(F)(F)F)nc(SCC(=O)NCc3ccc(OC)c(OC)c3)n2)cc1 returned TDP1 cell noCPT inconclusive, DT40 TDP1 CPT 23.1µM*, KB-3-1 tox inactive and KB-V1 cytotox inactive.
`Cc1ccc(-c2nc3sc(CCNC(=O)c4ccc(Br)o4)c(C)n3n2)cc1` gave TDP1 cell noCPT 29.1µM*, DT40 TDP1 CPT inconclusive, KB-3-1 tox inactive and KB-V1 cytotox inactive.
Screening NNc1nnc2c3cc(F)ccc3n(CCc3ccccc3)c2n1 returned TDP1 cell noCPT 16.4µM*, DT40 TDP1 CPT inconclusive, HT1080-NT tox inconclusive, KB-3-1 tox 23.1µM*, KB-V1 cytotox inconclusive and HT1080 IDH1KD tx inconclusive.
COc1ccc(SC[C@H](C)CN2CC[C@H](C)CCC2=O)cc1 was read as TDP1 cell noCPT inconclusive, DT40 TDP1 CPT inconclusive, HT1080-NT tox 4.8%, KB-3-1 tox 18.4µM*!, KB-V1 cytotox 8.2µM*! and HT1080 IDH1KD tx 7.2%.
NC(=O)C1=C[C@@H](c2ccc(C(F)(F)F)cc2)C[C@@H](OCc2ccc(CO)cc2)O1 was read as TDP1 cell noCPT 14.6µM*, DT40 TDP1 CPT inconclusive, HT1080-NT tox 0.0%, KB-3-1 tox inactive, KB-V1 cytotox inactive and HT1080 IDH1KD tx -0.5%.
For COc1ccc(NC(=O)NCCN2CCc3ccccc3C2)cc1 the results were TDP1 cell noCPT -8.0%, DT40 TDP1 CPT -13.9%, HT1080-NT tox -0.9%, KB-3-1 tox inactive, KB-V1 cytotox inactive and HT1080 IDH1KD tx 1.2%.
Screening Cc1cc(C)nc(SCCn2c(N3CCOCC3)nc3c2c(=O)[nH]c(=O)n3C)n1 returned TDP1 cell noCPT 6.6%, DT40 TDP1 CPT -6.4%, HT1080-NT tox 5.6%, KB-3-1 tox inactive, KB-V1 cytotox inactive and HT1080 IDH1KD tx 4.5%.
For COc1ccc(CSCC(=O)N/N=C/c2ccccc2O)cc1 the results were TDP1 cell noCPT 2.59µM*, DT40 TDP1 CPT 2.91µM*, HT1080-NT tox inconclusive, KB-3-1 tox inconclusive, KB-V1 cytotox inactive and HT1080 IDH1KD tx inconclusive.
Screening Cc1cccc2sc(NC(=O)CCNS(=O)(=O)c3cccs3)nc12 returned TDP1 cell noCPT 25.9µM*, DT40 TDP1 CPT 18.4µM*, HT1080-NT tox -14.4%, KB-3-1 tox inactive, KB-V1 cytotox inactive and HT1080 IDH1KD tx -11.4%.
Cn1c(-c2ccc(N)cc2)nc2ccccc21 was read as TDP1 cell noCPT 7.2%, DT40 TDP1 CPT 7.2%, HT1080-NT tox 2.4%, KB-3-1 tox inactive, KB-V1 cytotox inconclusive and HT1080 IDH1KD tx -1.6%.
`O=C(NCCN1CCOCC1)c1ccc2c(c1)N(Cc1ccccc1F)C(=O)c1ccccc1S2` gave TDP1 cell noCPT -29.0%, DT40 TDP1 CPT 20.6µM*, HT1080-NT tox -23.9%, KB-3-1 tox inactive, KB-V1 cytotox inactive and HT1080 IDH1KD tx -23.6%.
`Cc1c2cnn(CC(=O)N3CCN(c4ccc(F)cc4)CC3)c(=O)c2c(C)n1Cc1ccc(F)cc1` gave TDP1 cell noCPT 7.31µM*, DT40 TDP1 CPT 23.1µM*, KB-3-1 tox inactive and KB-V1 cytotox inactive.
For CCOCCCNC(=O)Cn1ncc2c([nH]c3ccc(C)cc32)c1=O the results were TDP1 cell noCPT -26.5% and DT40 TDP1 CPT inconclusive.
CC(C)c1ccc(CCNC(=O)CCNS(=O)(=O)c2ccc(Br)cc2)cc1 was read as TDP1 cell noCPT -16.9%, DT40 TDP1 CPT -30.0%, HT1080-NT tox -7.8%, KB-3-1 tox inactive, KB-V1 cytotox inactive and HT1080 IDH1KD tx -15.5%.
Screening CCOC1=C2[C@H](c3ccccc3)N(S(=O)(=O)c3ccccc3)C[C@H]2n2c(=O)n(-c3ccccc3)c(=O)n2C1 returned TDP1 cell noCPT -23.1%, DT40 TDP1 CPT -28.5%, HT1080-NT tox 14.7%, KB-3-1 tox inactive, KB-V1 cytotox inactive and HT1080 IDH1KD tx 18.7%.
`CC(C)C(=O)Nc1cccc(COc2ccccc2CN(Cc2ccccc2)C(=O)OC(C)(C)C)c1` gave TDP1 cell noCPT 23.1µM*, DT40 TDP1 CPT inconclusive, HT1080-NT tox -12.2%, KB-3-1 tox inconclusive, KB-V1 cytotox inconclusive and HT1080 IDH1KD tx -28.1%.
Cc1nn(-c2ccccc2)c(C)c1/C=N/NC(=O)CSc1nnc(SCc2ccc(Cl)cc2)s1 was read as TDP1 cell noCPT 14.6µM*, DT40 TDP1 CPT inconclusive, HT1080-NT tox -17.5%, KB-3-1 tox inconclusive, KB-V1 cytotox 2.31µM* and HT1080 IDH1KD tx inconclusive.
For Cc1ccc(-n2ncc3c(N4CCCCC4)ncnc32)cc1Cl the results were TDP1 cell noCPT inconclusive, DT40 TDP1 CPT -18.6%, KB-3-1 tox inactive and KB-V1 cytotox inconclusive.
Cc1ccc(S(=O)(=O)Nc2ccc(S(=O)(=O)Nc3nccs3)cc2)cc1C was read as TDP1 cell noCPT -16.7%, DT40 TDP1 CPT 14.3%, HT1080-NT tox -0.1%, KB-3-1 tox inactive, KB-V1 cytotox inactive and HT1080 IDH1KD tx -1.7%.

Bioassay records from PubChem BioAssay.
